Shown are actives, neighbours in structure and some others; about 10% of the full set was active somewhere.
GPT2 inh – inhibitors of human GPT2 alanine aminotransferase | Q8TD30 | Recombinant GPT2, coupled pyruvate oxidase/HRP Amplex Red fluorescence | 100,000 tested, 0.25% active | Potency, µM (doses to about 57.7 µM), hits mostly inhibitors; further: nearly all actives have a fitted effect of over 60% in size
Target sequence (Q8TD30 whole entry, looked up): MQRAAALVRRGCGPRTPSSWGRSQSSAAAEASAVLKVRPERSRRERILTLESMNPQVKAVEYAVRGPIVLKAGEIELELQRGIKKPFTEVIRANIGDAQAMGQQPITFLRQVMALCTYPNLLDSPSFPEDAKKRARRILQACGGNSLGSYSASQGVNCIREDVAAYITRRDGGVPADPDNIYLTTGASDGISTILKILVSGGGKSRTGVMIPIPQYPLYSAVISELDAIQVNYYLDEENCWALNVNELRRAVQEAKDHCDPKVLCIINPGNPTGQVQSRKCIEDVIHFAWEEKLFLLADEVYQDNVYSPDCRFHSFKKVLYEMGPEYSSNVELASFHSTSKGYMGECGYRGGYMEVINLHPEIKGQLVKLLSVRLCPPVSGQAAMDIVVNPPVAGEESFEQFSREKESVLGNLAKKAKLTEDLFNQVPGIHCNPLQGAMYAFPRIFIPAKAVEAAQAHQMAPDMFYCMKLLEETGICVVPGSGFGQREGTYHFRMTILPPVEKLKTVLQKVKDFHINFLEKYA
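Fluorescence of coupled pyruvate oxidase/HRP/Amplex Red system (50uM Amplex, 30 min, dark) reports pyruvate formed by GPT2. Enzyme reaction: 10ng/uL GPT2, 2mM L-alanine, 250uM a-KG, 30 min room temperature, pH 7.5; 50uM AOA control.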
FLuc inh-1 – blocks purified firefly luciferase enzyme activity. purified P. pyralis luciferase, luminescence, biochemical. AID 1347043. P08659. 76,000 tested, 2.5% active. Potency, µM (highest dose often 115 µM), actives largely listed as inhibitors; further: nearly all actives have a fitted effect of over 65% in size
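Purified 10nM P. pyralis luciferase with 10uM D-luciferin and 10uM ATP in 50mM Tris acetate pH 7.5, 10mM Mg acetate, 0.01% Tween-20, 0.05% BSA. qHTS titration; luminescence read by CCD imager.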
HEK cytotox – HEK 293 cell cytotoxicity. HEK 293 viability, ATP luminescence (CellTiter-Glo), 48-72 h. Potency, µM (highest dose often 115 µM), most hits filed as inhibitors. 94,000 tested, 6.6% active. AID 1345083; further: nearly all actives have a fitted effect of over 60% in size
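Read-out: CellTiter-Glo ATP luminescence. Cells: HEK 293, 250 cells/well. Exposure: 48 or 72 hr, 37 degree Celsius.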
NIH3T3 tox – kills NIH 3T3 cells; NIH 3T3 viability, CellTiter-Glo ATP luminescence, 48-72 h; Potency, µM (highest dose often 96.7 µM), actives largely listed as inhibitors; 94,000 tested, 4.3% active; further: nearly all actives have a fitted effect of over 55% in size
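Viability of NIH 3T3 cells after 48 or 72 hr compound treatment at 37 °C was assessed by CellTiter-Glo, with luminescence imaged following a 10 min room-temperature step.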
hNpr1 antagonist – human Npr1 receptor antagonism; HEK293 hNpr1 GloSensor cGMP, ANP-stimulated luminescence; Potency, µM (top dose mostly 46.3 µM), usual class: inhibitors; 76,000 tested, 1.6% active; AID 1347048; calls by dose curve; further: nearly all actives have a fitted effect of over 60% in size
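HEK293 cells stably expressing human Npr1 and cGMP GloSensor pGS-40F, loaded 2 h with 2% GloSensor reagent, given compound 30 min at room temperature. Luminescence read before and 20 min after 0.1 nM hNppA.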
FLuc SDR -ATP – firefly luciferase binding stabilization, ATP absent | shares compounds with FLuc inh-1 | Purified FLuc-C-HiBiT, Nano-Glo HiBiT luminescence, no ATP | Potency, µM (series often up to 32.7 µM), hits mostly activators | 1,300 tested, 7.8% active | AID 1963318; further: nearly all actives have a fitted effect of over 55% in size
FLuc SDR ATP – firefly luciferase binding stabilization, ATP added | shares compounds with FLuc inh-1 | Potency, µM (highest dose often 32.7 µM), most hits filed as activators | 1,300 tested, 8.7% active | purified FLuc-C-HiBiT + ATP, HiBiT complementation luminescence;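 further: signal reports ligand binding via conformational change of the enzyme rather than luciferase catalysis; nearly all actives have a fitted effect of over 55% in size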
FLuc inh-2 – inhibitors of firefly luciferase enzymatic activity; shares compounds with FLuc inh-1; 1,300 tested, 42% active; purified FLuc-C-HiBiT enzyme, luciferin luminescence; Potency, µM (titrated, usually from 32.7 µM), actives largely listed as inhibitors; further: nearly all actives have a fitted effect of over 70% in size
A number is an active result; i = inactive; ? = inconclusive; nt = no result shown. Unless noted, the call rests on the fitted dose curve; in most records, active means well fitted curve in the direction sought with a large enough effect; inconclusive means small, poorly fitted or top-dose-only effect, or another doubt; inactive means no such curve, though single readings can be large; an effect the other way counts as inactive or inconclusive.

SMILES	GPT2 inh	FLuc inh-1	HEK cytotox	NIH3T3 tox	hNpr1 antagonist	FLuc SDR -ATP	FLuc SDR ATP	FLuc inh-2
Cc1cccc(C(=O)Nc2ccc(-c3nc4ccccc4s3)cc2Cl)c1	nt	nt	nt	nt	nt	i	i	i
O=C(Nc1ccccc1)c1nc2c(o1)CCN(Cc1ccccn1)CC2	i	3.98µM	?	?	?	i	?	?
CN1CCN(c2ccc(-c3cccc(N)c3)nn2)CC1	i	11µM	i	i	?	i	?	6.2µM
COc1ccc(-c2ccc(CN3CC(C)(NC(C)=O)C3)s2)cn1	nt	nt	nt	nt	nt	i	i	?
CC1=C[C@@H](CNCc2cccnc2)[C@H](C(C)C)C[C@H]1Cc1nnc(-c2ccncc2)o1	i	i	?	?	i	nt	nt	nt
CSc1ccc(/C=C/c2nc3ccccc3n2S(=O)(=O)c2cccc(Cl)c2)cc1	nt	nt	nt	nt	nt	1.97µM	?	0.556µM
COc1ccc(Cc2nnc3ccc(C(=O)NCc4ccc5c(c4)OCO5)cn23)cc1	i	nt	i	i	nt	nt	nt	nt
CCOC(=O)C1CCN(C(=O)c2nc3sccn3c2-c2cccc(C#N)c2)CC1	?	nt	i	i	nt	nt	nt	nt
c1ccc(Nc2ncc(-c3cccnc3)c3c2OCC3)cc1	i	nt	nt	nt	nt	i	?	?
CCn1cc(-c2ccc(F)cc2)cc1C(=O)O	i	i	i	i	i	i	i	i
COc1ccc(Cn2c(C3CCN(C(=O)COc4ccccc4)CC3)n[nH]c2=O)cc1	i	i	i	?	i	nt	nt	nt
CCn1ccc(C(=O)N2CCCC(c3ccccc3)(c3ccccc3)C2)cc1=O	i	i	?	i	i	nt	nt	nt
COc1ccc(C2=NOC3(CCN([S+](=O)([O-])c4cccs4)C3)C2)cc1 (stereo unspecified)	i	5.62µM	?	?	?	i	i	i
O=C(NC1CCCC1)N1c2ccccc2CC1c1noc(C2CCOCC2)n1 (stereo unspecified)	i	5µM	?	i	i	i	i	?
Cc1ccccc1C(=O)N1CCc2nc(-c3ccccc3)nc(-c3ccc(Cl)cc3)c2C1	i	i	?	?	i	nt	nt	nt
CC(=O)NCCc1ccc(CC2CCN(S(=O)(=O)N(C)C)CC2)cc1	i	nt	?	?	nt	nt	nt	nt
COc1ccc(NC(=O)COc2ccc(NC(=O)C3CC3)cn2)cc1	i	i	i	i	i	nt	nt	nt
COc1ccc(-c2noc(Nc3ccc(C)c(C)c3)n2)cc1	i	8.91µM	39.8µM	?	i	i	i	?
c1c(-c2nc(C3CCOC3)no2)sc2c1CCCC2 (stereo unspecified)	i	0.63µM	?	?	8.9µM	i	?	5.6µM
COc1ccccc1CC(=O)Nc1ccc2ncnc(N3CCCC3)c2c1	i	i	?	i	i	nt	nt	nt
COc1cc(C(=O)Nc2cc(C)c(O)c(-c3nc4ccccc4s3)c2)cc(OC)c1OC	nt	nt	nt	nt	nt	i	i	i
CCOC(=O)C1=CN(Cc2ccccc2)S(=O)(=O)N=C1C	i	i	i	?	i	nt	nt	nt
Clc1cccc(-n2ncc3c(N4CCC(Cc5ccccc5)CC4)ncnc32)c1	nt	nt	nt	nt	nt	i	i	i
Cc1ccc(NC(=O)Nc2cccn3nc(C)nc23)cc1	?	7.9µM	?	?	i	?	i	?
O=C(NCCN1CCOCC1)c1cn2cc(-c3cccnc3)sc2n1	i	nt	i	i	nt	nt	nt	nt
SMILES	GPT2 inh	FLuc inh-1	HEK cytotox	NIH3T3 tox	hNpr1 antagonist	FLuc SDR -ATP	FLuc SDR ATP	FLuc inh-2
c1c(CC2CCCCC2)nnn1[C@H]1CO[C@H]2[C@@H]1OC[C@@H]2NCC1CCCCC1	i	i	?	?	i	nt	nt	nt
Cc1ccc(NC(=O)c2ccc3c(c2)N(C)C2CCCCN2C3=O)cc1Cl (stereo unspecified)	i	?	?	i	i	nt	nt	nt
Cc1ccc(-n2nc(C)c([C@@H]3C=C[C@@H](NC(=O)COCC(=O)O)C3)c2C)cc1Cl	i	35.5µM	i	i	i	i	i	i
COc1cccc(CC(=O)Nc2ccc(-c3nc4ccccc4s3)cc2)c1	nt	nt	nt	nt	nt	i	i	?
CCN1CCN(C(=O)c2cc(-c3ccc(C)cc3)cn2CC)CC1	i	i	?	?	i	nt	nt	nt
Cc1ccc(-n2ncc3c(N4CCCC(C)C4)ncnc32)cc1C (stereo unspecified)	nt	nt	nt	nt	nt	3.5µM	1.2µM	0.16µM
Cc1ccc(-c2cccc(CN3CCCC3C(=O)NC3CCCCC3)c2)cc1Cl (stereo unspecified)	nt	nt	i	i	nt	nt	nt	nt
COc1ccc(-c2cc(N3CCCC(NC(=O)c4ccc5[nH]ccc5c4)C3)n[nH]2)cc1 (stereo unspecified)	?	4.5µM	?	?	i	i	i	5µM
COc1ccc(NC(=O)Nc2nnc(C)s2)cc1	nt	nt	nt	nt	nt	i	i	?
CC(C)n1cc2cc(C(=O)Nc3ccc4c(c3)OCCO4)sc2c1	i	14µM	35µM	i	?	i	i	9.9µM
Cc1cc2c(-c3ccccc3)nc(-c3c(C)noc3C)cc2[nH]1	?	i	?	?	i	nt	nt	nt
O=C(c1ccoc1)N1CCC2(CCC2N2CCOCC2)CC1 (stereo unspecified)	i	nt	i	i	nt	nt	nt	nt
CC(C)(Oc1ccc(-c2nc3cc(Cl)ccc3s2)cc1)C(=O)O	i	nt	nt	nt	nt	?	?	8.8µM
O=C(NCCc1c[nH]c2ccccc12)[C@@H]1C[C@H]2C(=O)NCCCCCCN(C(=O)C3CC3)[C@H]2C1	i	i	?	?	i	nt	nt	nt
CC(C)C(=O)NC1CCN(Cc2ccc(-c3nc4cccc(Cl)c4s3)cc2)CC1	nt	nt	nt	nt	nt	i	i	i
COc1cccc(Nc2ccnc(N3CCN(C(=O)C4CC4)CC3)n2)c1	i	nt	?	?	nt	nt	nt	nt
CC(C)NC(=O)C1CCC(=O)N1C1CCN(C(=O)C2CCC2)CC1 (stereo unspecified)	i	nt	i	i	nt	nt	nt	nt
Cc1cccc(CC(=O)N2CCC(Cc3nc(-c4cnccn4)no3)CC2)c1	i	i	i	i	i	nt	nt	nt
Cc1ccc(-n2ncc3c(N4CCN(C)CC4)ncnc32)cc1	nt	nt	nt	nt	nt	i	?	5.6µM
O=C(NC1CCN(c2cc(-c3ccc(F)cc3)[nH]n2)C1)c1cccnc1 (stereo unspecified)	?	i	?	?	i	nt	nt	nt
CCn1ncc(NC(=O)Cn2ncc3cc(-c4ccc(N(C)C)cc4)ccc32)n1	i	0.251µM	?	?	?	?	?	0.785µM
